Unmarked numbers belong to inactive results. For some of these results: Entries with a potency or affinity are not part of this list. Activity calls are given as the source filed them. Unless noted, the rule behind the calls is not given here.

From PubChem BioAssay come the findings set out here.

Test [1] is described as follows: antimalarial activity against Dd2 strain (AID 2302;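 active = growth inhibition above 50% at the single 2 µM test dose, taken to imply half-maximal potency below 2 µM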;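 note: 0% = DMSO untreated growth and 100% = chloroquine plus artemisinin killed control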). The settings on record: P. falciparum Dd2 in RBCs, LDH growth readout, 72 h; at 2 µM; active compounds read high.
Test [2] in a line: HepG2 cytotoxicity, primary screen, cytotoxicity control for P. falciparum antimalarial project, cell-based, ATP luminescence (AID 2303;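 active = inhibition above 50%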;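 note: 0% = DMSO wells and 100% = digitonin-killed cells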). The settings on record: HepG2 viability, 24-48 h, at 10 µM, active compounds read high.
Test [3] concerns the target L-lactate dehydrogenase (Plasmodium falciparum (isolate CDC / Honduras)) (UniProt Q27743). Description: PfLDH activity inhibition – cell lysate, 3D7 strain, counter-screen for P. falciparum growth inhibition project (AID 2304).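 Note: 0% = vehicle and 100% = reference inhibitor.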 As to conditions: P. falciparum 3D7 crude extract, LDH APAD/NBT absorbance; at 2 µM; active compounds read high.
The nature of test [4]: inhibition of 3D7 malaria parasite growth – strain 3D7 (AID 2306).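 Note: 0% = DMSO wells and 100% = chloroquine plus artemisinin control wells.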 The settings on record: P. falciparum 3D7 erythrocytic growth, LDH absorbance, 72 h; at 2 µM; active compounds read high.
The target in test [5] is Calcium-dependent protein kinase 1 (Plasmodium falciparum (isolate 3D7)) (UniProt P62344). As to the kind of experiment: PfCDPK1 kinase inhibitors, biochemical, TCAMS library (AID 1159585; cut-off not given, nearly all actives have IC50 up to about 0.98 µM;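 note: inhibitors leave more ATP so luminescence rises with inhibition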). The settings on record: recombinant PfCDPK1, Kinase-Glo ATP depletion luminescence.
Test [6] addresses Plasmodium falciparum protein kinase 6 (PK6, PF3D7_1337100) (UniProt Q8IDW1). Description: PfPK6 kinase inhibitors, biochemical, TCAMS library (AID 1159586). As to conditions: recombinant PfPK6, Kinase-Glo ATP depletion luminescence. (In general: Kinase-Glo reads ATP consumption through a luciferase reaction.)
In test [7] the target is Protein kinase 7 (PK7), Plasmodium falciparum 3D7 (PF3D7_0213400) (UniProt Q7YTF7). Description: inhibition of Plasmodium PK7 catalytic activity – biochemical, TCAMS antimalarial set, Kinase-Glo luminescence (AID 1159587). The settings on record: recombinant PfPK7, Kinase-Glo ATP depletion luminescence.
For test [8], the target named is Calcium-dependent protein kinase 4 (Plasmodium falciparum (isolate 3D7)) (UniProt Q8IBS5). Description: PfCDPK4 kinase inhibitors, biochemical, TCAMS library (AID 1159588; cut-off not given, nearly all actives have IC50 up to about 0.91 µM). As to conditions: recombinant PfCDPK4, Kinase-Glo ATP depletion luminescence.
Chain of Calcium-dependent protein kinase 4 (Plasmodium falciparum (isolate 3D7)) (Q8IBS5 whole entry, looked up): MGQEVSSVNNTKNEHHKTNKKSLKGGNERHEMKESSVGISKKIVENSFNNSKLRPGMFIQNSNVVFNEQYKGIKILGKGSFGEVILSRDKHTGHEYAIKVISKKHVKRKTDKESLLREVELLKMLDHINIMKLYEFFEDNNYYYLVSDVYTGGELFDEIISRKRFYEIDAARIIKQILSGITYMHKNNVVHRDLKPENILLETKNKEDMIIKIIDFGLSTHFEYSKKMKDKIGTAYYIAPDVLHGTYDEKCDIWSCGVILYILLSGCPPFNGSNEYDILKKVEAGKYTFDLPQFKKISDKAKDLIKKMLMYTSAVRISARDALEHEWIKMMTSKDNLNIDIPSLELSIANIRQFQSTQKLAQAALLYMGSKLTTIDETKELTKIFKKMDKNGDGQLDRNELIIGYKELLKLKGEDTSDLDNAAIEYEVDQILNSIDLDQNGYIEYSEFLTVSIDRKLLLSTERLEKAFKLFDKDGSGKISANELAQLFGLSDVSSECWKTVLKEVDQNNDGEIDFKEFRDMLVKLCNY

Chain of L-lactate dehydrogenase (Plasmodium falciparum (isolate CDC / Honduras)) (Q27743 whole entry, looked up): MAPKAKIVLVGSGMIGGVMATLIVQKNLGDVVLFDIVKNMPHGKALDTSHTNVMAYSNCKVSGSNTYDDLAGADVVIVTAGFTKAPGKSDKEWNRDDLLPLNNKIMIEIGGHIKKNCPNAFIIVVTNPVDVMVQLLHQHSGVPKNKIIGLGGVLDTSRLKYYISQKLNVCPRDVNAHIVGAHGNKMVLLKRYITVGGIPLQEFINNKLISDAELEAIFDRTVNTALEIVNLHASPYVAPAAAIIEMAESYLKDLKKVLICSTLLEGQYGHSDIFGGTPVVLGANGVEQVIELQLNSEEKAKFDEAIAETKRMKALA
Chain of Plasmodium falciparum protein kinase 6 (PK6, PF3D7_1337100) (Q8IDW1 1-305): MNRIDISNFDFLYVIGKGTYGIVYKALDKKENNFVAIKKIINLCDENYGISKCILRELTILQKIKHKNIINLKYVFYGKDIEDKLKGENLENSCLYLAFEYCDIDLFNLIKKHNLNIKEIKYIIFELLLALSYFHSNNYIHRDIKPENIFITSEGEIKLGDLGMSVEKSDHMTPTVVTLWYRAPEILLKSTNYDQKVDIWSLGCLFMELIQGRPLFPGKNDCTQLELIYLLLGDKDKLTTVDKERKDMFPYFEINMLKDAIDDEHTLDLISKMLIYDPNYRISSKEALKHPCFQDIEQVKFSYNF
Chain of Protein kinase 7 (PK7), Plasmodium falciparum 3D7 (PF3D7_0213400) (Q7YTF7 1-343): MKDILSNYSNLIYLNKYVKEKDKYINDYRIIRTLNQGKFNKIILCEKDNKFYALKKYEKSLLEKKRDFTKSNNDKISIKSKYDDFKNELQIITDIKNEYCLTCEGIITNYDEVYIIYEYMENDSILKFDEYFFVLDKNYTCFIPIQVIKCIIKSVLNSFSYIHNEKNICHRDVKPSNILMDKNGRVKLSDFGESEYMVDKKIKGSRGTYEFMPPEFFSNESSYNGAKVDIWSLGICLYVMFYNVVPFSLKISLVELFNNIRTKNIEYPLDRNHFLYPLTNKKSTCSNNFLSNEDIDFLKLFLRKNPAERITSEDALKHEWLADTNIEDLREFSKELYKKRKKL
Chain of Calcium-dependent protein kinase 1 (Plasmodium falciparum (isolate 3D7)) (P62344 whole entry, looked up): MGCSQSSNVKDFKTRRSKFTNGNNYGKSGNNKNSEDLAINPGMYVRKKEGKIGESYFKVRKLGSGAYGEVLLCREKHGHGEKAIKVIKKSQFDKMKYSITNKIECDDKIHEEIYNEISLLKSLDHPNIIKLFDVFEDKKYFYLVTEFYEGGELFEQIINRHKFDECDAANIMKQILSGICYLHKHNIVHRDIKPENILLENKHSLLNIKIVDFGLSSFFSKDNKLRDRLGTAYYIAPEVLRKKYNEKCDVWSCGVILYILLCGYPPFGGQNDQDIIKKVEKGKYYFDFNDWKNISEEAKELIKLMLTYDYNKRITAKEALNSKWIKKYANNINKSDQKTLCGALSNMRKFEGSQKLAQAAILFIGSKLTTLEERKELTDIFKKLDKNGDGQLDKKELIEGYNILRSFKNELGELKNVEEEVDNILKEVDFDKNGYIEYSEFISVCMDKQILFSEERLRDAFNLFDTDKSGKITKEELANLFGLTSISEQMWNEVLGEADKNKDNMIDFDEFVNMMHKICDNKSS

As a reminder, the inhibition is the relative decrease from the control value, in per cent. Regarding `CN(CCO)Cc1cccc(-c2ccc(NC(=O)c3cccc(C#N)c3)cc2)c1`, the growth inhibition in test [1] is 57% (active); in test [4], 97% (active). Moreover, the inhibition was 23% in test [2] and 9% in test [3]. The outcome in test [5], in test [6], in test [7] and in test [8] was inactive.

`CCNc1cc(C)nc(Nc2ccc(NS(=O)(=O)c3cc(OC)ccc3OC)cc2)n1`: the growth inhibition is 36% in test [1] and 100% (active) in test [4]. The inhibition in test [2] is 56% (active); in test [3], -1%. Also, the outcome in test [5], in test [6], in test [7] and in test [8] was inactive.

For `COc1ccc(CNCc2ccc(F)cc2)cc1-c1ccc(S(=O)(=O)NCCN2CCCC2)c(C)c1`, the growth inhibition in test [1] is 56% (active); in test [4], 98% (active). Further, the inhibition in test [2] was 55% (active); in test [3], -2%. Moreover, the outcome in test [5], in test [6], in test [7] and in test [8] was inactive.

With `COc1ccc2nccc([C@@H](O)CN3CCC(NCc4ccc5c(c4)NC(=O)CS5)CC3)c2n1`, the growth inhibition in test [1] was 34%; in test [4] it was 101% (active). Besides, the inhibition in test [2] is 1%; in test [3], -3%. Moreover, the outcome in test [5], in test [6], in test [7] and in test [8] was inactive.

In the case of `O=C(CSc1nn(-c2ccccc2)c(=S)s1)c1c[nH]c2ccccc12`, the results for the growth inhibition in test [1] and in test [4] were 68% (active) and 93% (active), respectively. In addition, the figures for the inhibition in test [2] and in test [3] were -7% and -1%, respectively. Further, the result in test [5], in test [6], in test [7] and in test [8] was inactive.

In the case of `O=c1[nH]c2c(cc1CNC1CCCCC1)c(-c1cccc(F)c1)nn2-c1ccccc1`, the results for the growth inhibition in test [1] and in test [4] were 89% (active) and 95% (active), respectively. Moreover, the inhibition in test [2] is 6%; in test [3], 7%. Further, the result in test [5], in test [6], in test [7] and in test [8] was inactive.

In the case of `CC1N=C(N)N=C(N)N1OCc1cccc2ccccc12` (stereo not given), the growth inhibition is 4% in test [1] and 93% (active) in test [4]. The inhibition in test [2] is 66% (active); in test [3], -2%. For the same compound, the result in test [5], in test [6], in test [7] and in test [8] was inactive.

`CC(C)NC[C@@H](O)[C@H](Cc1ccccc1)NC(=O)c1cc2c3c(c1)c(C(C)C)cn3CCS(=O)(=O)N2C`: the results for the growth inhibition in test [1] and in test [4] were 99% (active) and 98% (active), respectively. In addition, the results for the inhibition in test [2] and in test [3] were 5% and -3%, respectively. Also, the outcome in test [5], in test [6], in test [7] and in test [8] was inactive.

Consider `Cc1ccccc1CCNC(=O)c1ccc(N2CCN(c3ccncc3)CC2)nc1`, for which the growth inhibition in test [1] is 20%; in test [4], 95% (active). Moreover, the inhibition is 10% in test [2] and -3% in test [3]. Besides, the result in test [5], in test [6], in test [7] and in test [8] was inactive.

`CCC(CN1C(=O)C(c2ccccc2)(c2ccccc2)N=C1N)c1ccccc1` (stereo not given): the growth inhibition in test [1] and in test [4] was 98% (active) throughout. Further, the inhibition is 11% in test [2] and -2% in test [3]. Further, the outcome in test [5], in test [6], in test [7] and in test [8] was inactive.

Regarding `CN1CCN(CCCN(C(=O)Nc2cc(C(F)(F)F)cc(C(F)(F)F)c2)c2ccccc2Cc2ccccc2)CC1`, the results for the growth inhibition in test [1] and in test [4] were 92% (active) and 89% (active), respectively. Besides, the inhibition is 35% in test [2] and 0% in test [3]. The outcome in test [5], in test [6], in test [7] and in test [8] was inactive.

`Nc1nc(N)c2c(Cl)c(CNc3cccc(C(=O)O)c3)ccc2n1`: the results for the growth inhibition in test [1] and in test [4] were 97% (active) and 93% (active), respectively. Besides, the inhibition is 69% (active) in test [2] and 7% in test [3]. Further, the result in test [5], in test [6], in test [7] and in test [8] was inactive.

For `CCCN(Cc1nnc(-c2cccs2)o1)C(=O)CSc1nnnn1-c1cc(C)cc(C)c1`, the growth inhibition in test [1] is 71% (active); in test [4], 92% (active). In addition, the figures for the inhibition in test [2] and in test [3] were 2% and 8%, respectively. Also, the outcome in test [5], in test [6], in test [7] and in test [8] was inactive.

In the case of `COc1ccc(-c2ccccc2CNc2nc(NCCc3ccc(O)cc3)nc(N3CCNCC3)n2)cc1`, the values for the growth inhibition in test [1] and in test [4] were 3% and 86% (active), respectively. Also, the results for the inhibition in test [2] and in test [3] were 48% and -3%, respectively. Also, the result in test [5], in test [6], in test [7] and in test [8] was inactive.

For `Cc1nc(-c2cccc(Nc3nccc(NCC(O)c4ccccc4)n3)c2)cs1` (stereo not given), the results for the growth inhibition in test [1] and in test [4] were 82% (active) and 99% (active), respectively. In addition, the inhibition is 43% in test [2] and 3% in test [3]. For the same compound, the outcome in test [5], in test [6], in test [7] and in test [8] was inactive.

Regarding `NCCCNc1nccc(N2CCc3ncnc(Nc4ccc(OCc5cccc(F)c5)c(Cl)c4)c3C2)n1`, the results for the growth inhibition in test [1] and in test [4] were 93% (active) and 98% (active), respectively. Also, the inhibition is 18% in test [2] and 0% in test [3]. Further, the outcome in test [5], in test [6], in test [7] and in test [8] was inactive.

As to `CNCCCNc1ccnc2cc(Cl)ccc12`, the growth inhibition is 25% in test [1] and 101% (active) in test [4]. In addition, the values for the inhibition in test [2] and in test [3] were 11% and -1%, respectively. The result in test [5], in test [6], in test [7] and in test [8] was inactive.

Turning to `CCOc1ccc2c(NN=Cc3cccc([N+](=O)[O-])c3)cc(C)nc2c1`, the growth inhibition was 97% (active) in test [1] and 100% (active) in test [4]. In addition, the inhibition in test [2] is 4%; in test [3], 3%. Besides, the result in test [5], in test [6], in test [7] and in test [8] was inactive.

With `COc1ccc(-c2ccc(NC(=O)c3ccc(Cl)cc3)cc2)cc1CN1CCCN(C)CC1`, the growth inhibition is 61% (active) in test [1] and 93% (active) in test [4]. The inhibition is 27% in test [2] and 2% in test [3]. Besides, the outcome in test [5], in test [6], in test [7] and in test [8] was inactive.

In the case of `O=C(NC1CCN(Cc2ccccc2)CC1)c1ccc(-c2nc3cc(Cl)c(Cl)cc3[nH]2)s1`, the growth inhibition was 99% (active) in test [1] and 103% (active) in test [4]. The results for the inhibition in test [2] and in test [3] were 17% and -1%, respectively. Moreover, the outcome in test [5], in test [6], in test [7] and in test [8] was inactive.
